Each structure is given as a SMILES string. Hit rate of the full screen: of about 340,000 compounds, about 1,000 (0.29%) were called active. Cut-off read from the data, not from the text of the source: inconclusive = inhibition above about 27% without an active follow-up result; inactive = below that. Only a sample is shown. Results with a measured potency or affinity are listed apart.

Data on 97 compounds can be found in PubChem BioAssay AID504329 (Southern Research Specialized Biocontainment Screening …, 2011).

This assay is described as follows: H1N1 influenza NS1A inhibitors, functional cell based assay (AID 504329). Particulars: percent inhibition, at 12.5 µM, hits give high values.
Turning to `Cc1cccc(C)c1NC(=O)CN(C)C(=O)c1cccc(S(=O)(=O)N2CCN(c3ccccc3)CC2)c1`, the inhibition (usually the relative decrease from the control value, in per cent) is 1.58% (inactive).
The same measure for `COc1ccc(/C=C/C=C2\N=C(SC)SC2=O)cc1`: 18% (inactive).
Turning to `NC1=NC(=O)/C(=C/C=C/c2cccs2)S1`, the inhibition is -14.1% (inactive).
The same measure for `CC(C)CCNC(=O)CCc1nnc2n(CCCOC(C)C)c(=O)c3ccccc3n12`: -5.28% (inactive); for `Cc1ccc(SCCN)cc1C`: 8.4% (inactive); for `O=C1CC(c2ccccc2)CN1` (configuration not stated): -20.7% (inactive).
For `COc1cc(CNC2CCC(C)C2)cc(OC)c1` (configuration not stated), the inhibition was 4.05% (inactive).
The same measure for `Cc1ccc(SC2=C(Sc3ccc(C)cc3)C(=O)c3ccccc3C2=O)cc1`: 4.19% (inactive); for `Cc1ccc(NC2=CC(=O)C(=O)c3ccccc32)cc1`: 2.25% (inactive); for `NC(=O)CC(NC(=O)Cc1cccc2ccccc12)c1ccc(N2CCc3ccccc3C2)c([N+](=O)[O-])c1` (configuration not stated): 14.5% (inactive).
With `CC1N(C)c2cc(NC(=O)c3ccco3)c(P(=O)(Nc3ccc([N+](=O)[O-])cc3)N3CCOCC3)cc2C1(C)C` (configuration not stated), the inhibition is 10.5% (inactive).
On to `CC1(C)Oc2ccc(NC(=O)c3ccco3)cc2O1`, for which the inhibition is -10.6% (inactive).
Turning to `Cc1ccc(C2(C)NC(=O)N(CC(=O)N3CCN(C(=O)c4cccs4)CC3)C2=O)cc1` (configuration not stated), the inhibition is -14.4% (inactive).
The figure for `Nc1oc2ccccc2c1C(=O)Cc1ccccc1O[C@@H]1O[C@H](CO)[C@@H](O)[C@H](O)[C@H]1O` is -10.9% (inactive); for `COC(=O)c1ccc(NC(=O)CSc2nn3c(=O)c(C)nnc3s2)cc1` it is 8.48% (inactive).
The figure for `COc1cccc(NC(=O)CSc2nc(C)cs2)c1` is -1.99% (inactive); for `COc1cccc(NC(=O)CSc2nnc(C)s2)c1` it is -8.01% (inactive); for `COc1ccc(NC(=O)CSc2nnc(C)c(=O)n2N)cc1` it is 3.72% (inactive).
The figure for `CC(C)Oc1ccc(-c2cc(=O)[nH]c(=O)[nH]2)cc1` is 2.31% (inactive); for `Cc1c(C(=O)OCC(=O)Nc2cccc(S(N)(=O)=O)c2)oc2c1ccc1ccccc12` it is -6.11% (inactive); for `Cc1cc(=O)n2c3ccccc3n(CC(O)CN3CCC(C)CC3)c2c1C#N` (configuration not stated) it is -2.23% (inactive).
`O=C(c1cccc(Cl)c1)N1CCN(C2CCCCCC2)CC1`: the inhibition was -6.08% (inactive).
The same measure for `O=C(Nc1nccs1)c1ccc(COc2ccccc2)o1`: -27.9% (inactive).
The figure for `COc1ccc(-c2nc(N)n(C(=O)Cc3ccccc3)n2)cc1` is 0.25% (inactive).
The figure for `Cc1ccc(O)c(N=Nc2nccs2)c1` is 26.6% (inactive); for `Oc1ccc(Cl)cc1/C=N/c1nccs1` it is -1.76% (inactive); for `O=C(OCC(=O)N1CCN(c2ccccc2)CC1)c1ccc2ncsc2c1` it is 3.79% (inactive).
Turning to `CC(C)(CO)NS(=O)(=O)c1ccc2c(c1)C(=O)c1cc(S(=O)(=O)NC(C)(C)CO)ccc1-2`, the inhibition is -3.45% (inactive).
The same measure for `COc1ccc(C(=O)NC2CCc3ccccc32)cc1OC1CCN(C(C)=O)CC1` (configuration not stated): -1.94% (inactive).
The same measure for `CS(=O)(=O)N1CCc2cc(S(=O)(=O)NCCNS(=O)(=O)c3ccc4c(c3)CCN4S(C)(=O)=O)ccc21`: -9.03% (inactive); for `Fc1cccc(CN2CCSCC2)c1`: -2.65% (inactive); for `O=C(NCC(c1ccco1)N1CCc2ccccc21)C(=O)Nc1ccc(F)cc1F` (configuration not stated): -6.42% (inactive).
The same measure for `O=[N+]([O-])c1ccccc1/C=N/Nc1nccnc1Cl`: 1.6% (inactive).
For the compound `Cc1nc2ccccc2nc1N/N=C/c1ccc(O)cc1`, the inhibition was 13.5% (inactive).
As for `CCN(CC)S(=O)(=O)c1ccc(N/N=C/c2cc(OC)ccc2O)nc1`, the inhibition was 5.6% (inactive).
On to `Oc1ccc(/C=N/Nc2cccc(Cl)n2)c(O)c1`, for which the inhibition is 10.3% (inactive).
The figure for `Clc1nccnc1N/N=C/c1ccc(Br)cc1` is -20.8% (inactive); for `CCN(CC)S(=O)(=O)c1ccc(N/N=C/c2ccc(O)cc2)nc1` it is 7.84% (inactive); for `Oc1cccc(C=NNc2ccccn2)c1` it is -19.8% (inactive).
For the compound `Cc1cc(N/N=C/c2ccc(O)cc2O)c2ccccc2n1`, the inhibition is 0.21% (inactive).
The same measure for `CC(C)(NO)/C(=N/O)c1cccs1`: 3.4% (inactive).
The figure for `CC(C(=O)N1CCc2ccccc21)N1CCN(c2cccc(C(F)(F)F)c2)CC1` (configuration not stated) is -0.63% (inactive).
The figure for `CCOC(=O)CSC1=N/C(=C\c2ccc(OC)c(OC)c2)C(=O)N1C` is 2.72% (inactive); for `COc1ccc(-c2ccc3nnc(SCC(=O)N4CCCC4)n3n2)cc1` it is -5.09% (inactive).
With `O=C(Nc1nccs1)c1cccnc1Cl`, the inhibition is -9.22% (inactive).
Regarding `CCc1nnc(NCn2nc(C)cc2C)s1`, the inhibition is 6.15% (inactive).
The figure for `C=CCc1c(C)nc(C)nc1N/N=C/c1ccc(F)cc1` is -0.47% (inactive); for `Oc1ccc(/C=N/Nc2nccnc2Cl)cc1` it is 5.54% (inactive).
As for `C=CCc1c(C)nc(C)nc1N/N=C/c1ccccc1`, the inhibition is -4.1% (inactive).
As to `Oc1ccc(/C=N/Nc2ccnc3cc(Cl)ccc23)c(O)c1`, the inhibition was -16% (inactive).
`Cc1c(OCC(F)(F)F)ccnc1CSc1nc2ccccc2[nH]1`: the inhibition is -9.09% (inactive).
The figure for `CCOc1ccc(OCCC(=O)N(CCCOC)c2c(N)n(Cc3ccccc3)c(=O)[nH]c2=O)cc1` is -2.75% (inactive).
The figure for `O=C1NC(=O)c2cc3ccccc3cc21` is -8.8% (inactive); for `O=C(Cn1ccccc1=O)NCc1ccc(F)cc1` it is -15.8% (inactive); for `NC1=C(Br)C(=O)c2ccccc2C1=O` it is 1.89% (inactive).
The figure for `CCOc1ccc(NC2=CC(=O)C(=O)c3ccccc32)cc1` is -7.73% (inactive).
Take `COc1ccc(NC2=C(NCCO)C(=O)c3ccccc3C2=O)cc1`: the inhibition is 23.4% (inactive).
The same measure for `COc1ccc(C2=C(Nc3ccccc3)c3ccccc3C2=O)cc1`: -2.55% (inactive); for `O=C1C(Cl)=C(Nc2ccc(O)cc2)C(=O)c2ccccc21`: 13.6% (inactive); for `COC1=C(Nc2ccccc2)C(=O)C(OC)=C(Nc2ccccc2)C1=O`: 8.96% (inactive).
The same measure for `Cc1cccc(NC2=C(NCCO)C(=O)c3ccccc3C2=O)c1`: 26.8% (inactive); for `COc1ccc(NC2=C(c3ccc(OC)cc3)C(=O)c3ccccc32)cc1`: 5.77% (inactive).
The figure for `CSCCC(=O)NC1CCCN(CCc2ccccc2)C1` (configuration not stated) is -10.8% (inactive); for `O=C(NC1=NCCS1)c1cc(-c2cccs2)nc2ccccc12` it is 1.99% (inactive).
Consider `Clc1cccc(CN2CCCCCCC2)c1Cl`, for which the inhibition is -8.07% (inactive).
The figure for `COc1cc(C2NC(=O)NC(C)=C2C(=O)OC2CCC(C)CC2)ccc1O` (configuration not stated) is -1.48% (inactive); for `CCC(=O)Nc1nc(-c2ccccc2)nc(SC)c1C(C)=O` it is 5.59% (inactive); for `O=C(NCCCN1CCCC1=O)C(=O)NCC1OCCCN1S(=O)(=O)c1cc(F)ccc1F` (configuration not stated) it is -6.67% (inactive).
The figure for `Cc1ccc(C(=O)N2CCN(c3ccc(NC(=O)c4cccnc4Cl)cc3)CC2)cc1` is 0.28% (inactive); for `COC1=C(Nc2ccc(OC)cc2)C(=O)C(OC)=C(Nc2ccc(OC)cc2)C1=O` it is 0.15% (inactive).
The same measure for `CCN(CC)c1ccc(NC2=C(Cl)C(=O)c3ccccc3C2=O)cc1`: 27.5% (inactive); for `Cc1ccc(NC2=C(N3CCCCC3)C(=O)c3ccccc3C2=O)cc1`: 28.7% (inactive).
As to `COc1ccc(C2=C(Nc3ccc(C)cc3)c3ccccc3C2=O)cc1`, the inhibition was -3.38% (inactive).
The same measure for `COc1ccc(NC2=C(NC(C)=O)C(=O)c3ccccc3C2=O)cc1`: 0.92% (inactive).
The same measure for `Cc1ccc(NC2=C(Cl)C(=O)c3ccccc3C2=O)cc1`: 2.23% (inactive); for `O=C1C(Cl)=C(Nc2ccccc2)C(=O)c2ccccc21`: -3.5% (inactive).
The figure for `CC(=O)c1ccc(NC2=C(N3CCOCC3)C(=O)c3ccccc3C2=O)cc1` is 3.86% (inactive); for `CC(C)CC(OC(=O)c1cccs1)C(=O)NCC1CCCO1` (configuration not stated) it is 11.2% (inactive); for `COc1ccccc1N1CCN(C(=O)c2ccc(S(=O)(=O)N3CCCC3)cc2)CC1` it is 4.29% (inactive).
Consider `COc1ccc(NC(=O)COC(=O)CCc2ccc(S(=O)(=O)N3CCOCC3)cc2)cc1Cl`, for which the inhibition is -1.5% (inactive).
The figure for `CCOC(=O)c1sc2nc(N3CCOCC3)c3c(c2c1N)CCC3` is 8.09% (inactive).
The same measure for `Cc1ccc(CNC(=O)Cn2nnc3ccccc3c2=O)cc1`: -3.7% (inactive); for `COC(=O)c1ccc(NC(=S)NC2CC(C)(C)NC(C)(C)C2)cc1`: -11.7% (inactive); for `CCOC(=O)C1(CCCc2ccccc2)CCN(C(=O)c2cnn(CC)c2)CC1`: 0.777% (inactive).
The figure for `O=C(NC(=S)Nc1ccc(F)c([N+](=O)[O-])c1)c1ccccc1F` is 6.76% (inactive); for `COc1cc(/C=C/C(=O)OCC(=O)NCCN2C(=O)CSC2=O)ccc1OCC#N` it is 1.99% (inactive); for `CC(C)CN(C(=O)CCC(=O)OCc1ccc(Cl)cc1Cl)c1c(N)n(CC(C)C)c(=O)[nH]c1=O` it is -1.56% (inactive).
Consider `CCN(Cc1ccccc1)c1ccc(/C=N/NS(=O)(=O)c2ccc(C)c([N+](=O)[O-])c2)cc1`, for which the inhibition is -1.19% (inactive).
The figure for `CCN(CC)c1ccc(N=Nc2nn(C)c(C)c2[N+](=O)[O-])cc1` is 9.15% (inactive).
Consider `Cn1c2c(c(=O)n(C)c1=O)C(c1ccc(F)cc1)C(C#N)=C(N)O2` (configuration not stated), for which the inhibition is -0.36% (inactive).
In the case of `Cc1cccc(/C=N/NC(=O)c2ccc(NC(=O)c3ccccc3C)cc2)n1`, the inhibition was -6.91% (inactive).
The same measure for `CCNC(=O)C(=O)N1CCC2(CC1)OCCN2S(=O)(=O)c1ccc(C)cc1`: 5.17% (inactive); for `CCC(=O)/C=C1\Sc2ccc(OC)cc2N1CCO`: 7.02% (inactive); for `CCC(/C=C1\Sc2ccc(OC)cc2N1CC)=C\c1sc2ccc(OC)cc2[n+]1CCCS(=O)(=O)[O-]`: -0.43% (inactive).
The figure for `O=C(COC(=O)/C=C/c1ccccc1[N+](=O)[O-])NC1CC1` is 0.04% (inactive); for `OCCN(Cc1ccccc1)Cc1ncccc1O` it is -15.6% (inactive); for `CCN(CC)Cc1ccccn1` it is 0.25% (inactive).
